For 40 compounds, Potency and activity, negative = inhibition results are on record in PubChem BioAssay (Tox21).

Molecules are shown by their SMILES. Results filed as inconclusive are left out. Entries that show only a call come without a potency. Values without a mark were called inactive. The source made the active and inactive calls. The call rests on the fitted dose curve.

The target in the assay is Acetylcholinesterase (Homo sapiens) (UniProt P22303). Kind of assay: Acetylcholinesterase (AChE) small molecule antagonists: colormetric cell-based qHTS assay (AID 1347395). Further: nearly all actives have a fitted effect of over 30% in size. The following applies: SH-SY5Y cells AChE activity, colorimetric (Ellman); series mostly up to 115 µM. The essentials: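 SH-SY5Y cells; cpd 30 min 37 C; + DTNB/acetylthiocholine, 90 min 37 C; colorimetric thiocholine read; qHTS.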
Acetylcholinesterase (Homo sapiens), sequence (P22303 whole entry, looked up): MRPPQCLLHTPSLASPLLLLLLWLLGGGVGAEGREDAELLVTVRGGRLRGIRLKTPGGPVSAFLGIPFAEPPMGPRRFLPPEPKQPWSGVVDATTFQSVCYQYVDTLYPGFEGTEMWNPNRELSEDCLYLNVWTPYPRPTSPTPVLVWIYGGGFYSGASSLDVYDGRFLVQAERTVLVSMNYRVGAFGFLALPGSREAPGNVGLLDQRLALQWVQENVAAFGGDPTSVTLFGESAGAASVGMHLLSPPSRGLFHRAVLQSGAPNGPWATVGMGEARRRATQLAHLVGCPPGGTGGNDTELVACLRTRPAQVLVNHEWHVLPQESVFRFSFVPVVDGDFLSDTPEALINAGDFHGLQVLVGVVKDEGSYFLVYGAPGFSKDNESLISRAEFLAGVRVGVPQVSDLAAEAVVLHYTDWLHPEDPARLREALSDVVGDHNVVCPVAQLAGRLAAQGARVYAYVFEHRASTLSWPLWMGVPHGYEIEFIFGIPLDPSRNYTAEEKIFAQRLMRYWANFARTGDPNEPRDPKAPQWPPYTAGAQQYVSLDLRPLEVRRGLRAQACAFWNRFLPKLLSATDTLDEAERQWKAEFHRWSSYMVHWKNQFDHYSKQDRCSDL
A general note: qHTS replaces the single test concentration by a dilution series.
With `CC(C)(CC(=O)O)C(=O)O`, the Potency result was “inactive”. The same measure, in the same setting: to `O=C1CCCc2ccccc21` belongs “inactive”; to `CCCCOC(=O)c1ccccc1C(=O)OCC(CC)CCCC` (stereo not given), “inactive”; to `O=Cc1ccccc1S(=O)(=O)O`, “inactive”.

As to `Oc1ccc(O)cc1`, the Potency result is “inactive”. The same measure, in the same setting: as for `CC(C)Cn1cnc2c1c(=O)n(C)c(=O)n2C`, the entry is “inactive”; as for `OC(Cn1cncn1)(Cn1cncn1)c1ccc(F)cc1F`, “inactive”; as for `O=c1cc(-c2ccc(O)cc2)oc2cc(O)cc(O)c12`, “inactive”.

`O=C(Nc1cccc(C(F)(F)F)c1)c1cc(Br)cc(Br)c1O`: the Potency result is “inactive”. Still for that read-out and setting: to `COc1ccc(OC)cc1` belongs “inactive”. Same read-out and setting: to `CC(=O)Oc1ccc(C(=C2CCCCC2)c2ccc(OC(C)=O)cc2)cc1` belongs “inactive”; to `O=C(Cl)c1ccc(F)c(Cl)c1`, “inactive”. On the same count and under the same terms, as for `CN(C)CCOC(=O)C(c1ccccc1)C1(O)CCCC1` (stereo not given), the entry is “inactive”; as for `CCOC(=O)COc1ccc(C)cc1`, “inactive”; as for `O=c1ccc2ccccc2o1`, “inactive”.

Turning to `CCOC(OCC)OCC`, the Potency entry was “inactive”. On the same count and under the same terms, as for `C/C=C1/CC2C=CC1C2` (stereo not given), the entry is “inactive”. Regarding `Fc1ccccc1`, the Potency entry is “inactive”. On the same count and under the same terms, as for `C=C(C)C(=O)OCCN(CC)CC`, the entry is “inactive”; as for `CCCCC(CC)COS(=O)(=O)O` (stereo not given), “inactive”; as for `O=c1[nH]c2ccccc2c(=O)n1CCCl`, “inactive”. The same measure, in the same setting: to `CC(=O)SCc1ccco1` belongs “inactive”; to `Cc1ccc(C(=O)Oc2ccc(C(O)CNC(C)(C)C)cc2OC(=O)c2ccc(C)cc2)cc1` (stereo not given), “inactive”; to `Nc1cc(S(=O)(=O)O)cc2cc(S(=O)(=O)O)cc(O)c12`, “inactive”. With `CC(C)Cc1nccs1`, the Potency result is “inactive”. Still for that read-out and setting: to `CCCCCC(N)=O` belongs “inactive”; to `c1cc(CCCc2ccncc2)ccn1`, “inactive”; to `O=C1NC2NC(=O)NC2N1` (stereo not given), “inactive”.

Consider `CC(C)OCC1CO1` (stereo not given), for which the Potency result was “inactive”.

For `Nc1ccc2c(c1)CN1C(=O)c3ccccc3C1=N2`, the activity, negative = inhibition is -3.06% [at 23.6 µM]. For the compound `CCN1C=CN(C)C1C` (stereo not given), the Potency result was “inactive”.

On to `C=C/C(C)=C/C/C=C(\C)CCC=C(C)C`, for which the Potency result was “inactive”. Same read-out and setting: as for `COc1ccc(Cc2cnc(N)nc2N)cc1OC`, the entry is “inactive”; as for `OCCCCCO`, “inactive”. As to `C=C[C@@H](C)CCC=C(C)C`, the Potency result is “inactive”. The same measure, in the same setting: to `C/C=C/C=N/NC(=O)c1ccncc1` belongs “inactive”; to `C/C=C(\C)C(=O)OC/C=C(\C)CCC=C(C)C`, “inactive”; to `CC(C)[C@@H]1CC[C@@H](C)C[C@H]1O`, “inactive”. Same read-out and setting: as for `Cc1nc2ccc(CN(C)c3ccc(C(=O)N[C@@H](CCC(=O)O)C(=O)O)s3)cc2c(=O)[nH]1`, the entry is “inactive”; as for `C[N+](C)(C)CC[N+]1(C)Cc2c(Cl)c(Cl)c(Cl)c(Cl)c2C1`, “inactive”.
